Assay outcomes from PubChem.
Shown are actives, neighbours in structure and some others; about 0.24% of the full set was active somewhere.
hcGAS inh: Primary biochemical luminescence assay for human cyclic GMP-AMP synthase inhibitors. Q8N884. recombinant h-cGAS, ATP depletion, Kinase-Glo luminescence. inhibition, % at 12.5 µM. 0.081% of 290,000 active;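 also: 0% = vehicle reaction and 100% = reaction without DNA for no activity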
mcGAS inh: cyclic GMP-AMP synthase inhibitors, mouse, primary biochemical chemiluminescence. inhibition, % at 12.5 µM. AID 1259399, 2018. recombinant cGAS, Kinase-Glo ATP depletion luminescence. 0.15% of 160,000 active. Q8C6L5;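 also: 0% = negative control wells and 100% = reference inhibitor with no enzyme activity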
Target sequence (Q8C6L5 whole entry, looked up): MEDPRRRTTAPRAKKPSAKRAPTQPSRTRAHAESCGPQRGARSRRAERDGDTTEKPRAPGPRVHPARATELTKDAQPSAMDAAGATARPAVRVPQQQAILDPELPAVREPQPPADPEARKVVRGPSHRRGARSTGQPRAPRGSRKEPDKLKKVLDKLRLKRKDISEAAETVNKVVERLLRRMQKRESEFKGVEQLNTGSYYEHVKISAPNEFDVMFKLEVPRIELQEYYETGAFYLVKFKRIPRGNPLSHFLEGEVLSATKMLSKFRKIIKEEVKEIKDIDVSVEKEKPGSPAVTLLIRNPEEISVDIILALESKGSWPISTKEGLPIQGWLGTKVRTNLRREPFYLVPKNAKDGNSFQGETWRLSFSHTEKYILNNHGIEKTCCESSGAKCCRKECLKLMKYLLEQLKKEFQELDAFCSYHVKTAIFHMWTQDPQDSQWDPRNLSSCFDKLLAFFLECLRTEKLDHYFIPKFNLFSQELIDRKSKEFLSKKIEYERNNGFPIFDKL
NPYLR7 agonist: agonists of mosquito NPYLR7 receptor, primary screen, cell-based, Aedes aegypti, calcium fluorescence, mosquito biting behavior | AID 1259423, 2018 | Aedes aegypti neuropeptide Y-like receptor 7 (NPYLR7) | activation, % at 10 µM | HEK293T NPYLR7/Galpha15, GCaMP6s calcium fluorescence | 0.15% of 270,000 active; in the data active = activation above about 40%;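 also: 0% = vehicle and 100% = reference agonist at the receptor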
Active calls of the source: *; nt = not tested or not shown; ! = not active in a repeat. Rule as the data show it, unless noted: active = inhibition above about 40%; inactive = the rest.

SMILES | hcGAS inh | mcGAS inh | NPYLR7 agonist
CN1CCN(N=CC2C(=O)Nc3ccccc32)CC1 (configuration not stated) | 3.7 | nt | -12.1
CC(C(=O)O)N1C(=O)/C(=C/c2ccc([N+](=O)[O-])cc2)SC1=S (configuration not stated) | -1.1 | 38.5 | -2.2
S=C(NCCN1CCOCC1)N1CCc2ccccc21 | -15.1 | nt | 1.0
COCC(=O)N(Cc1ccccc1)c1nc2cc(C)cc(C)c2s1 | -8.3 | nt | 6.2
O=C1C(=Cc2ccccc2O)NC(=S)N1Cc1ccco1 | 0.7 | 1.3 | 80.1*
CN1CCN(C(=O)/C=C/c2ccc(Cl)cc2Cl)CC1 | -1.6 | -5.5 | -3.4
O=[N+]([O-])c1ccc(-n2nc3ccc4nonc4c3n2)cc1 | -3.8 | -6.5 | 80.9*
CN(CC1COc2ccccc2O1)C(=O)CCl (configuration not stated) | -7.2 | 53.9* | -5.3
O=C(CNC(=O)/C=C/c1ccco1)N=Nc1c(O)n(Cc2ccccc2)c2ccccc12 | -4.9 | -5.9 | -1.3
Cc1nc2ccc(N)cc2s1 | 5.0 | 0.9 | 1.4
CCCN(C)c1cc(C(F)(F)F)nc(SCc2ccc(C(=O)N3CCN(C)CC3)o2)n1 | -1.7 | -3.8 | 5.4
O=c1cc(-c2ccccc2)[nH]n1-c1nc2ccccc2s1 | 55.3* | 30.4 | -6.8
COc1ccc(CN2CCN(Cc3ccc(F)cc3)CC2CCO)c(F)c1 (configuration not stated) | -4.2 | -9.9 | 10.4
N#CC(C(=O)/C=C/c1nccs1)C(=O)Nc1cccc(Cl)c1Cl (configuration not stated) | 45.8* | nt | -0.6
C#Cc1cccc(NCC(=O)N2CCOC(C)C2)c1 (configuration not stated) | -5.6 | nt | 6.1
O=C1/C(=C/c2ccc(-c3cccc(Cl)c3)o2)NC(=S)N1c1ccccc1 | -2.9 | -0.4 | 4.3
O=C1NC(=S)N(c2ccc3ccccc3c2)C(=O)/C1=C/c1ccc(-c2cccc(C(=O)O)c2)o1 | 56.3* | 81.0* | 3.8
Cc1c(S(=O)(=O)CCNC(=O)Nc2ccccc2)c2ccccc2n1Cc1ccccc1 | -0.7 | nt | 2.4
Cc1nc(=O)c(-c2ccccc2)c(C)n1-c1ccccc1 | -3.7 | nt | -11.6
C=CCN1C(=O)C(=Cc2ccncc2)SC1=S | -5.3 | nt | -3.3
Cc1ccc(NC(=O)N(CC(=O)N(Cc2ccc(F)cc2)Cc2ccc(C)o2)CC2CCCO2)c(C)c1 (configuration not stated) | 89.1* | -4.0 | -3.6
COCC(C)NC(=O)CCc1nnc(CCC2CCCCC2)o1 (configuration not stated) | 4.4 | nt | -3.1
FC(F)(F)c1ccccc1C1c2cccn2CCCN1Cc1ccoc1 (configuration not stated) | -4.7 | -5.2 | -10.5
O=S(=O)(c1ccc2c(c1)nc(SCc1cccc(F)c1F)n2C1CCCC1)N1CCCC1 | -8.6 | -1.1 | 7.8
CCc1nc(Cl)c2c3c(sc2n1)CN(CC)CC3 | -3.4 | nt | 4.3
SMILES | hcGAS inh | mcGAS inh | NPYLR7 agonist
C[n+]1ccc(C(=O)N2CCOCC2)cc1 | -1.5 | -6.0 | -6.8
O=c1oc2c(Br)c(O)c(Br)cc2s1 | 41.2* | 75.7* | -3.1
Cc1[nH]c(/C=C2\C(=O)Nc3ccc(S(=O)(=O)N(C)c4cccc(Cl)c4)cc32)c(C)c1C(=O)N1CCN(C)CC1 | -0.5 | -1.3 | 41.2
COc1ccc(NC(=O)c2coc(N3CCN(CC(=O)N(C)C)C3=O)n2)cc1 | -4.2 | nt | 1.2
COc1ccc2c(c1OC)C(=O)OC2CC(=O)c1ccc([N+](=O)[O-])cc1 (configuration not stated) | -3.9 | 57.5* | -5.5
O=C(CCc1ccccc1)NC12CC3CC(CC(C3)C1)C2 | -9.4 | -7.4 | 5.3
O=C(Nc1ccc2c(c1)CCC2)NC1CCN(C2CC2)CC1 | -1.0 | -3.8 | -0.7
CCOc1cc(/C=C2/Oc3cc(O)ccc3C2=O)cc(Cl)c1OCC(=O)N(C)C | -5.2 | nt | 150.0*
COc1cc(NS(=O)(=O)c2ccc(N3C(=O)C4C5C=CC(C5)C4C3=O)cc2)nc(OC)n1 (configuration not stated) | -1.8 | -4.0 | 2.9
COc1cc(C=C2Oc3cc(O)ccc3C2=O)cc(OC)c1OC | -8.3 | nt | 82.7*
CCCc1[nH]n(-c2ccc(Cl)cc2)c(=O)c1/C=C1\NC(=O)N(Cc2ccc(C)cc2)C1=O | -3.2 | -7.9 | 45.1*
CC(C)N1C(=O)COCc2cc(-c3cnc4ccccc4c3)ccc21 | -6.5 | nt | 7.6
